Results published in PubChem BioAssay AID602350 (Broad Institute, 2012).
Results with a measured potency or affinity are listed apart. Activity calls are given as the source filed them.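 Rule for the calls: active = absorbance falls by 30% or more versus neutral controls, with a potency fitted within twice the top valid dose; inconclusive = no clear call, values can overlap the other calls; inactive = change opposite to expected direction, plus the rest.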

Target: Protein disulfide-isomerase (Homo sapiens) (UniProt P07237)
Sequence (P07237 whole entry, looked up): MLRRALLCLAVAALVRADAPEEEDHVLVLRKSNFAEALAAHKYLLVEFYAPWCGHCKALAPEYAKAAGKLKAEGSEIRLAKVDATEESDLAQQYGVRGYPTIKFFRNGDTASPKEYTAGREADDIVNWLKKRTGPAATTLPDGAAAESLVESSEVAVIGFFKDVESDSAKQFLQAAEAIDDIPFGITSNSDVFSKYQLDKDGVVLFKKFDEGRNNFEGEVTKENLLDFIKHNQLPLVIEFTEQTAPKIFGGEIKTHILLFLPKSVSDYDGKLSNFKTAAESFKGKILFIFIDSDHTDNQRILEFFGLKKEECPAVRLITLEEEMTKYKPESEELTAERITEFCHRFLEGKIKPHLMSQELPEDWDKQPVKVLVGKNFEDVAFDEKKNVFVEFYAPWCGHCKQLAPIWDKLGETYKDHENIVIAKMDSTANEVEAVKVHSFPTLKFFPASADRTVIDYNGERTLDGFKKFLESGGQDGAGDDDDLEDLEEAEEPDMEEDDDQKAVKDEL
Assay: PDI inhibitors, insulin aggregation turbidity, dose response, biochemical, absorbance, cherry-picked samples (AID 602350);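 note: 0% = neutral controls and -100% = rutin hydrate positive control wells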
Conditions: recombinant PDI insulin aggregation, absorbance 650 nm, 90 min; series mostly up to 19.5 µM; activity change, negative = inhibition: at the top concentration

Activity change, negative = inhibition, inactive:
O=C(Cn1nnc2ccccc21)OCC(=O)c1ccccc1 13.7%
CC(=O)Oc1ccccc1C(=O)C=Cc1cccc([N+](=O)[O-])c1 -11.6%
Cc1cc(C)c2c(=O)n3c(nc2c1)C(Cc1ccc(O)cc1)NC(=O)c1cccnc1-3 (stereo not given) -21.6%
COc1ccc(C(=O)c2c(C)c3cc(C)ccc3n2CC(O)CN2CCOCC2)cc1 (stereo not given) -5.21%
O=S(=O)(Nc1ccc(C(O)(C(F)(F)F)C(F)(F)F)cc1)c1ccc(Cl)c2nonc12 -7.86%
CC1(c2ccc3ccccc3c2)NC(=O)N(CC(=O)Nc2cccc(S(=O)(=O)N3CCOCC3)c2)C1=O (stereo not given) -3.1%
CCOC(=O)C1(C)CCCN(C(=O)c2cccc(Cl)c2)C1 (stereo not given) 11.9%
COc1ccc(OC)c2[nH]c(=O)c(CCNC(=O)C(=O)c3c(C)[nH]c4ccccc34)cc12 3.8%
CC(=O)NC(Cc1c[nH]c2ccccc12)C(=O)OCC(=O)N1CCN(S(=O)(=O)c2ccc(Cl)cc2)CC1 (stereo not given) -12.7%
O=C1NC(Cc2ccc(O)cc2)c2nc3cc(Cl)ccc3c(=O)n2-c2ncccc21 (stereo not given) -7.67%
CC(=O)c1ccc(N2CCN(C(=O)c3ccc4[nH]c(C)c(C)c4c3)CC2)cc1 1.67%
COc1ccc(CN(C)C[C@@H]2Oc3c(NS(C)(=O)=O)cccc3C(=O)N([C@H](C)CO)C[C@H]2C)cc1 -21.9%
O=C1CN(c2nc3ccccc3n3cnnc23)CC(=O)N1CCc1ccccc1 5.79%
COCC(=O)N(C)C1(c2nnnn2CCOC(=O)Nc2ccc(Cl)cc2)CCCCC1 21.7%
CN(C)CCCN(C(=O)c1ccc(S(=O)(=O)N2CCc3ccccc32)cc1)c1nc2c(Cl)cccc2s1 -18.3%
c1ccc(Cn2nnc3c(Nc4ccc5c(c4)OCO5)nc(C4CC4)nc32)cc1 1.15%
O=C(CN(CCc1ccccc1)C(=O)CNS(=O)(=O)c1ccccc1)NCC1CCCO1 (stereo not given) 6.4%
Cc1ccc(NC(=O)NC(=O)CN2CCC(C(N)=O)CC2)c(C)c1 -0.809%
CCOC(=O)c1c(CN2CCN(CCO)CC2)n(C)c2cc(Br)c(OC)cc12 6.16%
COc1ccc(C[C@@H]2OC3(C=CC(=O)C=C3)O[C@H]2Cc2ccc(OC)cc2)cc1 -2.56% [at 2.1 µM]
CCOC(=O)CN(c1ccccc1)S(=O)(=O)c1ccc(F)cc1 -16%
O=C(NCCc1c[nH]c2ccccc12)/C(=C\c1cccnc1)NC(=O)c1ccccc1Br -6.31%
CCCCC1CCC(c2nc(-c3ccccn3)no2)CC1 (stereo not given) 0.964%
CC[C@]12c3[nH]c4cc(-c5ccco5)ccc4c3CCN1C(=O)[C@@H](CC(=O)NCc1ccc(OC)c(OC)c1)C[C@@H]2C(=O)N1CCN(C(=O)C2CC2)CC1 12.2%
CCOc1c(Cl)cc(CNC(C)(C)CC(C)(C)C)cc1OC 0.928%
Cc1noc(C)c1-c1ccc(C(=O)NCc2ccc(Cl)cc2)c2occc12 -1.09%
CCOC(=O)C1(CCOc2ccccc2)CCN(Cc2cccc(F)c2)CC1 -1.84%
CCCCNC(=O)N1CCN(C(=O)C2CCCO2)CC1 (stereo not given) -3.88%
Cc1ccc(N2CC(C(=O)Nc3nc4ccc(S(C)(=O)=O)cc4s3)CC2=O)cc1 (stereo not given) -4.21%
O=C(C[C@H]1C[C@H](C(=O)N2CCCCC2)[C@@]2(CCc3ccccc3)c3[nH]c4cc(-c5ccco5)ccc4c3CCN2C1=O)NCCC1=CCCCC1 -0.872%
COc1ccc(CNC(=O)c2ccc(CS(=O)Cc3cccc(Cl)c3)o2)cc1 (stereo not given) 2.11%
O=C(NCc1ccccn1)Nc1cccc(Cl)c1 -3.69%
O=C(NN1CC(C(=O)OCc2ccccc2F)CC1=O)c1ccccc1 (stereo not given) -0.039%
Cc1cc(C(=O)Cn2nnc3ccccc3c2=O)c(C)n1-c1ccccc1F 1.9%
O=C1NC[C@H](Cc2ccccc2)N(C[C@H]2CCCN2C[C@H](Cc2ccccc2)N2C[C@H](Cc3ccc(O)cc3)N(CC3CCCCCC3)C(=O)C2=O)C1=O -0.123%
COc1ccccc1NS(=O)(=O)c1ccc(C)c(C(=O)NCC2(N(C)C)CCCCC2)c1 14%
CC1CC(C)CN(C(=O)COC(=O)c2ccc[nH]c2=O)C1 (stereo not given) 3.89%
COc1ccc(Oc2ccc(/C=C/C(=O)c3ccc(O)cc3)cc2[N+](=O)[O-])cc1 2.36%
FC(F)(F)c1cccc(NC(=S)NCc2ccccn2)c1 1.52%
C[C@@H](CN1C2=NC[C@H](Cc3ccc(O)cc3)N2C[C@H]1Cc1ccc(O)cc1)NC(=O)CCC1CCCCC1 -11.3%
